Inconclusive results are not listed. A call without a number means that no potency is given here. Unmarked numbers belong to inactive results. The source made the active and inactive calls. The call rests on the fitted dose curve; in most records, active means well fitted inhibition curve with a large enough effect in the repeat runs; inconclusive means weak or mixed curves; inactive means no such curve, though single readings can be large or run the other way.
Potency means the concentration at half of the fitted maximal effect.

The target in the assay is Cytochrome P450 2D6 (Homo sapiens) (UniProt P10635). As to the kind of experiment: Cytochrome P450 Family 2 Subfamily D Member 6 (CYP2D6) small molecule antagonists: luciferase reporter qHTS assay (AID 1671196). Further: nearly all actives have a fitted effect of over 50% in size. Conditions: P450-Glo CYP2D6 enzyme assay, luciferin luminescence, 1 h; series mostly up to 115 µM. The text has this: U.S. Tox21 Program National Center for Advancing Translational Sciences [NCATS] U.S. Environmental Protection Agency [EPA] National Institutes of Environmental Health Sciences [NIEHS] National Toxicology Program [NTP] U.S. Food and Drug Administration [FDA] Tox21 Assay Overview: Cytochrome P450 (CYP) enzymes are membrane-bound hemeproteins that play a key role in metabolism of drugs and xenobiotics. Evaluation of the effect of chemicals on CYP isozymes is useful to minimize the adverse drug reactions and toxicities in drug development process. Tox21 chemicals were tested for their effect on CYP enzyme activities by using P450-Glo (TM) screening systems (Promega Corporation, Madison, WI). These systems provide a luminescent method containing proluciferin substrates and are converted to luciferin products by CYP isozymes. The luciferin products formed are detected with a luciferin detection reagent, and the amount of light produced is proportional to CYP activity. P450-Glo (TM) CYP2D6 screening system (Catalog. No. V9890) was used to detect the compounds that interfere in CYP2D6 activity.
Chain of Cytochrome P450 2D6 (Homo sapiens) (P10635 whole entry, looked up): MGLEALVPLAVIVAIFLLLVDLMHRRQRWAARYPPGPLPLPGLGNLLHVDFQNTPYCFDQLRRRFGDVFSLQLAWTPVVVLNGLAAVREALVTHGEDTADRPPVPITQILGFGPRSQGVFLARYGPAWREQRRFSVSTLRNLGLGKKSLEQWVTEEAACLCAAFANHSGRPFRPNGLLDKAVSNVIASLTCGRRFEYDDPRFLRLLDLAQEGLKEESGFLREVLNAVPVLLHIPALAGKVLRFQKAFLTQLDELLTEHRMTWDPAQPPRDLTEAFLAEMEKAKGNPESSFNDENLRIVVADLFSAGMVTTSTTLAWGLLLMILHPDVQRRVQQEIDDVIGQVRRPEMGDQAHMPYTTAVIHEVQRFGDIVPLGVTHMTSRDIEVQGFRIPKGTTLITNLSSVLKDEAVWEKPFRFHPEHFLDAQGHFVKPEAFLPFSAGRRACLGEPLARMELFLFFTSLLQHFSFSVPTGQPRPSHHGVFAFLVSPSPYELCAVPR
Tox21 Assay Protocol Summary: Two ul of enzyme-substrate mix was dispensed into medium binding white/solid 1536-well plates (Greiner Bio-One North America Inc., Monroe, NC) using a BioRaptr Flying Reagent Dispenser (FRD, Beckman Coulter, Brea, CA). […] The assay plates were incubated at room temperature for 10 min. Then 2 ul of NADPH regeneration solution was added to each well of the assay plates using an FRD and incubated at room temperature for 1 h. The reaction was stopped by adding 4 ul of detection reagent using an FRD and after 20 min incubation at room temperature the luminescence signal was measured using a ViewLux plate reader (Perkin Elmer, Shelton, CT). Data were expressed as relative luminescence units.
On to `c1ccc(CCCc2ccncc2)cc1`, for which the Potency was 4.48 µM (active).

`C[C@@H]1[C@H](O)[C@@H](C)/C=C/C=C\C=C\C=C\C=C\C=C\C=C\[C@H](O[C@@H]2O[C@H](C)[C@@H](O)[C@H](N)[C@@H]2O)C[C@@H]2O[C@](O)(C[C@@H](O)C[C@@H](O)[C@H](O)CC[C@@H](O)C[C@@H](O)CC(=O)O[C@H]1C)C[C@H](O)[C@H]2C(=O)O` (stereo in doubt): the Potency entry is “inactive”.

With `Cc1cccc(C)c1NC(=O)c1cc(S(N)(=O)=O)c(Cl)cc1O`, the Potency entry is “inactive”.

As to `C=Cc1ccc(OC(C)=O)cc1`, the Potency result was “inactive”.

As for `CC(C)OC(=O)c1ccccc1C(=O)OC(C)C`, the Potency entry is “inactive”.

On to `CC(=O)OC(C)C[N+](C)(C)C` (stereo not given), for which the Potency entry was “inactive”.

With `CC1=CC[C@@]23C[C@@H]1C(C)(C)[C@@H]2CC[C@H]3C`, the Potency entry is “inactive”.

As for `CC(=O)OCC(=O)[C@@]1(OC(C)=O)[C@@H](C)C[C@H]2[C@@H]3C[C@H](F)C4=CC(=O)C=C[C@]4(C)[C@@]3(F)[C@@H](O)C[C@@]21C`, the Potency result is “inactive”.

As to `FC(F)(F)C(F)(F)C(F)(F)C(F)(F)CCI`, the Potency entry is “inactive”.

For `CCN(CC)C(=O)N1CCN(C)CC1`, the Potency result is “inactive”.

`CC[C@H]1OC(=O)[C@H](C)[C@@H](O[C@H]2C[C@@](C)(OC)[C@@H](O)[C@H](C)O2)[C@H](C)[C@@H](O[C@@H]2O[C@H](C)C[C@H](N(C)C)[C@H]2O)[C@](C)(O)C[C@@H](C)CN(C)[C@H](C)[C@@H](O)[C@]1(C)O`: the Potency entry was “inactive”.

Consider `BrC(Br)C(Br)Br`, for which the Potency result is “inactive”.

Take `C[C@@H]1C[C@H]2[C@@H]3CCC4=CC(=O)C=C[C@]4(C)[C@@]3(F)[C@@H](O)C[C@]2(C)[C@@]1(O)C(=O)COP(=O)(O)O`: the Potency result was “inactive”.

Take `CCCc1nc2c(C)cc(-c3nc4ccccc4n3C)cc2n1Cc1ccc(-c2ccccc2C(=O)O)cc1`: the Potency result was “inactive”.

`CC(C(=O)O)c1ccc(C(=O)c2cccs2)cc1` (stereo not given): the Potency result is “inactive”.

As for `CC1CCCO1` (stereo not given), the Potency result is “inactive”.

With `COC(C)(C)OC`, the Potency result is “inactive”.

With `O=C(O)/C=C/c1ccc(O)c(O)c1`, the Potency entry was “inactive”.

As to `CCN(CC)CC(=O)Nc1c(C)cccc1C(=O)OC`, the Potency was 38.9 µM (active).

As for `CC1C(C)(C)C2=C(C(=O)CCC2)C1(C)C` (stereo not given), the Potency result was “inactive”.

Regarding `CCOc1ncc(F)c(=O)[nH]1`, the Potency entry is “inactive”.

With `Cc1cc(CCC(=O)OCCOCCOCCOC(=O)CCc2cc(C)c(O)c(C(C)(C)C)c2)cc(C(C)(C)C)c1O`, the Potency is 9.78 µM (active).

With `CCN(CC)CCOC(=O)C(c1ccccc1)c1ccccc1`, the Potency is 2.75 µM (active).

For `CCC(Cl)CC(Cl)C(Cl)C(Cl)C(Cl)C(C)Cl` (stereo not given), the activity change, negative = inhibition was -20% [at 23.6 µM].

Turning to `Cc1ccccc1S(N)(=O)=O`, the Potency result is “inactive”.

In the case of `CC(C)C1CCC(C(=O)N[C@H](Cc2ccccc2)C(=O)O)CC1` (stereo not given in full), the Potency result was “inactive”.

Turning to `Cc1ccc(NC(=O)N(C)C)cc1NC(=O)N(C)C`, the Potency result was “inactive”.

Regarding `COC(=O)C1=C(C)NC(C)=C(C(=O)OC(C)(C)CN(C)CCC(c2ccccc2)c2ccccc2)C1c1cccc([N+](=O)[O-])c1` (stereo not given), the Potency is 4.36 µM (active).

Take `CCCCCCCCCCCCCOC(=O)CCSCCC(=O)OCCCCCCCCCCCCC`: the activity change, negative = inhibition is -6.54% [at 23.6 µM].

On to `COc1cc(C(C)=O)ccc1OCCCN1CCC(c2noc3cc(F)ccc23)CC1`, for which the Potency is 11 µM (active).

As for `O=C(c1ccccc1)C1CCC1`, the Potency entry is “inactive”.

Turning to `Nc1ccc(F)cc1`, the Potency entry is “inactive”.

On to `CC(=O)OCC1=C(C(=O)O)N2C(=O)[C@@H](NC(=O)CSc3ccncc3)[C@H]2SC1`, for which the Potency was 11 µM (active).

As to `O=C1NC(=O)c2cccc3cccc1c23`, the Potency result is “inactive”.

Consider `Cc1ccc2c(c1[N+](=O)[O-])C(=O)c1ccccc1C2=O`, for which the Potency result was “inactive”.

In the case of `O=C(O)CCS`, the Potency result is “inactive”.

For `O=C(O)CNC(=O)c1ccccc1I`, the Potency result is “inactive”.

For the compound `CC(=O)NNC(C)=O`, the Potency result is “inactive”.

`COC1CCC=CO1` (stereo not given): the Potency entry was “inactive”.

Consider `O=C1[C@@H]2[C@H]3CC[C@H](C3)[C@@H]2C(=O)N1CCCCN1CCN(c2ncccn2)CC1`, for which the Potency was 12.3 µM (active).
